High-throughput results from PubChem.
A selection: hits, their analogues and other compounds. The true share with any hit is near 5.3%.
JMJD2A Tudor: qHTS Assay for Inhibitors of JMJD2A-Tudor Domain. AlphaScreen JMJD2A-Tudor / H3K4me3 peptide binding. Potency, µM (highest dose often 114 µM), for inactives: at the top dose activity change, negative = inhibition, most hits filed as inhibitors. AID 504339, 2011. Lysine-specific demethylase 4A (Homo sapiens), O75164. 390,000 compounds, 4.4% hits; further: potency means the concentration at half of the fitted maximal effect; on the % scale 0 is the no-effect control and ±100 the full control effect; nearly all actives have a fitted effect of over 50% in size
CtBP-E1A blk: qHTS Assay for Inhibitors of the CtBP/E1A Interaction. activity change, % (no concentration beside the values). CtBP / adenovirus E1A interaction (AlphaScreen). AlphaScreen GST-E1A/His-CtBP binding, 1536-well; hits give low values. 340,000 compounds, 0.49% hits; in the data active means activity change below about -65%; inconclusive means mostly about -30% to -63%; further: on the % scale 0 is the no-effect control and ±100 the full control effect
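AlphaScreen with 125 nM GST-E1A and 125 nM His-CtBP (5X stocks) in Tris pH 8.0, 300 mM NaCl, BSA, Tween 20, TCEP. Compounds preincubated 2 h at 37 deg C, then glutathione donor/nickel acceptor beads added for 1 h at 37 deg C in dark.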
TDP1 inh: qHTS Assay for Inhibitors of Tyrosyl-DNA Phosphodiesterase (TDP1); Tyrosyl-DNA phosphodiesterase 1 (Homo sapiens), Q9NUW8; recombinant TDP1, AlphaScreen DNA substrate cleavage; Potency, µM (doses to about 130 µM), for the others: top-dose activity change, negative = inhibition, actives largely listed as inhibitors; 350,000 compounds, 0.28% hits; AID 485290, 2010; further: potency means the concentration at half of the fitted maximal effect; on the % scale 0 is the no-effect control and ±100 the full control effect; nearly all actives have a fitted effect of over 40% in size
Target sequence (Q9NUW8 whole entry, looked up): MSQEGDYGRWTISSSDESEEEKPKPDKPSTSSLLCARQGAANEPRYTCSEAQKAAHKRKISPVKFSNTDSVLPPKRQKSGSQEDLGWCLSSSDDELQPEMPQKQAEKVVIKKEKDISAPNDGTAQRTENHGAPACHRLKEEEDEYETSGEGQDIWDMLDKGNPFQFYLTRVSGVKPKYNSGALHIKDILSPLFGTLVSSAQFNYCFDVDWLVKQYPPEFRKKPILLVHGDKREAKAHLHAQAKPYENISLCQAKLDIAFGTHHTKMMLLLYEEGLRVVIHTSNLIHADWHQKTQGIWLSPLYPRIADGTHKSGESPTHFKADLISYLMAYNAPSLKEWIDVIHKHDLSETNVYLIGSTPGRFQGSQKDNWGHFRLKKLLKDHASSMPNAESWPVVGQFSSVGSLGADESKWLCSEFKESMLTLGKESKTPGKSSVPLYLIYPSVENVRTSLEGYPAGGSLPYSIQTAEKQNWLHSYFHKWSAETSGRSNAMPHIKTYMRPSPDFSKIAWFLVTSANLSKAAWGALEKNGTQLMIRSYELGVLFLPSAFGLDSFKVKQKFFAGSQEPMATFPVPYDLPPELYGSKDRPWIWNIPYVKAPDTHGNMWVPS
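Signal: AlphaScreen proximity between streptavidin donor and anti-FITC acceptor beads on intact substrate. Reaction: Tdp1 1 nM, substrate 15 nM final, 5 min RT after 15 min compound preincubation.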
BAZ2B inh: qHTS Assay for Inhibitors of BAZ2B | Bromodomain adjacent to zinc finger domain protein 2B (Homo sapiens), Q9UIF8 | AlphaScreen BAZ2B-H3K14Ac peptide displacement | Potency, µM (highest dose often 114 µM), without a hit: at the highest dose activity change, negative = inhibition, most hits filed as inhibitors | 360,000 compounds, 4.4% hits | AID 504333, 2011; further: potency means the concentration at half of the fitted maximal effect; on the % scale 0 is the no-effect control and ±100 the full control effect; nearly all actives have a fitted effect of over 60% in size
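BAZ2B 50 nM plus b-H3(5-23)K14Ac 50 nM, PBS pH 7.4/0.01% Tween-20, 30 min RT; compound added (max 110 uM), 30 min RT; streptavidin donor/Ni-chelate acceptor beads 10 ug/mL final, 20 min dark; AlphaScreen read.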
HP1b chromo inh: HTS for Inhibitors of HP1-beta Chromodomain Interactions with Methylated Histone Tails; Chromobox protein homolog 1 (Homo sapiens), P83916; AlphaScreen HP1-beta / biotin-H3K9me3 peptide binding; Potency, µM (series often up to 114 µM), inactives show top-dose activity change, negative = inhibition, usual class: inhibitors; 390,000 compounds, 0.56% hits; AID 540317, 2011; further: potency means the concentration at half of the fitted maximal effect; nearly all actives have a fitted effect of over 70% in size
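AlphaScreen: HP1-beta (50 nM) preformed 30 min with biotin-H3(1-18)K9me3 peptide (50 nM) in PBS pH 7.4, 0.01% Tween-20. Compound added for 30 min at RT, then streptavidin donor/nickel chelate acceptor beads (10 ug/mL) for 30 min.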
Six1-Eya2 blk: qHTS Assay for Inhibitors of the Six1/Eya2 Interaction. activity change, % (no concentration beside the values). AlphaScreen GST-Six1/His-Eya2 binding, biochemical; hits give low values. Homeobox protein SIX1 (Homo sapiens) + Protein phosphatase EYA2 (Homo sapiens), …. 360,000 compounds, 0.56% hits; in the data active means activity change below about -65%; inconclusive means mostly about -30% to -63%; further: on the % scale 0 is the no-effect control and ±100 the full control effect
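GST-Six1 + His-Eya2 (5X stock: 250/500 nM); Tris pH 8.0, 300 mM NaCl, 0.05% BSA, 0.02% Tween 20; GSH donor/Ni acceptor beads; 1 h 37 °C dark; AlphaScreen readout.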
* marks the source's active call; other numbers are inactive results; ? = inconclusive; / = no result shown; ! = not confirmed by another sample; [ ] = remark or other dose. Unless noted, the call rests on the fitted dose curve; in most records, active means well fitted inhibition curve with a large enough effect; inconclusive means small, poorly fitted or top-dose-only effect; inactive means no such curve, though single readings can be large or run the other way.

SMILES	JMJD2A Tudor	CtBP-E1A blk	TDP1 inh	BAZ2B inh	HP1b chromo inh	Six1-Eya2 blk
O=C(O)/C=C/c1ccc(OCc2cccc(F)c2)cc1	14µM*	20	0%	-13%	-2%	-2
CN(C)S(=O)(=O)c1ccc(-c2csc(N/N=C/c3ccco3)n2)cc1	-14%	-11	/	-23%	17%	-13
CC(C)(C)NC(=O)COc1ccc(CNCc2ccccn2)cc1	56µM*	-9	-2%	50µM*	14%	?
COCCN(Cc1cc2cc3c(cc2nc1Cl)OCO3)C(=O)c1ccc(C)cc1	-7%	/	-3%	10µM*	16%	-4
Cc1ccc(C)c(NC(=O)c2cc(S(=O)(=O)N3CCCCCC3)ccc2F)c1	-14%	/	5%	0%	20%	/
Cc1ccc(C(C)C)cc1OCCn1cncn1	2.2µM*	-2	6%	79µM*	50µM*	-14
C[C@@H](C(=O)Nc1ccc2ccccc2c1)[C@H]1C[C@]1(C)[C@H](NC(=O)c1ccccc1)c1ccccc1	/	/	7%	/	/	/
O=C(O)c1ccc(/C=N/N2CCN(C3c4ccccc4-c4ccccc43)CC2)cc1	-15%[11.4 µM]	0	4%	45µM*	-5%	1
Cc1ccc(C(=O)NCCc2ccc(S(N)(=O)=O)cc2)cc1-n1cnc2cccnc21	6%	/	0%	-21%	32%	/
Cc1cccc(C)c1-n1ncc(C(=O)N2CCN(c3ccccc3)CC2)c1C1CCN(C(=O)OC(C)(C)C)CC1	-32%	/	5%	-7%[57.1 µM]	9%	/
C=CCN(CC=C)CCOc1cccc2ccccc12	20µM*	3	-5%	50µM*	?	-7
O=S1(=O)N=C(Oc2ccccc2Br)c2ccccc21	79µM*	/	3%	/	/	/
CCOC(=O)C1CCCN(Cc2nc(N)nc(Nc3ccc(OC)cc3)n2)C1 (stereo not drawn)	20µM*	-6	9%	?	-22%	-4
COc1cccc(-n2sc3c(c2=S)-c2cc(OC)ccc2NC3(C)C)c1	11µM*	-8	15%	10µM*	5.6µM*	-27
CCN(CC)C(=O)c1sc2nc(-c3ccccn3)[nH]c(=O)c2c1C	28µM*	-88*	/	/	25%	-90*
Cc1oc2ncn(CC(C)C)c(=O)c2c1C(=O)NCc1cccc(Cl)c1	13%	/	-2%	11%[57.1 µM]	36%	/
CCCC(CCC(=O)Nc1cc([N+](=O)[O-])ccc1O)C(=O)O (stereo not drawn)	-6%	-13	6%	56µM*	-4%	-11
COc1cc(-c2nnc(COC(=O)c3ccc(C)o3)o2)cc(OC)c1OC	-17%	-4	20µM*	-38%	-2%	-10
O=c1ccc(NS(=O)(=O)c2ccccc2Cl)cn1Cc1ccc(Cl)c(Cl)c1	-25%	/	6%	56µM*	17%	-2
Cc1ccn2c(-c3csc(NCc4ccccc4)n3)c(C)nc2c1	56µM*	-22	12%	32µM*	?	-5
CCN(CC)c1ccc(/C=N/N2CCN(Cc3ccc(Cl)cc3)CC2)c(O)c1	?	-21	7%	3.5µM*	?	-5
O=C(OCC(=O)N1CCCC1=O)c1nc(Cl)c(Cl)c(Cl)c1Cl	?	6	45µM*	71µM*	-2%	-9
COc1cccc(NC(=O)c2ccc3[nH]c(C)cc(=O)c3c2)c1	-14%	/	6%	-27%	53%	/
Cn1c(N)c(C(=O)COC(=O)c2ccccn2)c(=O)n(C)c1=O	79µM*	-21	-3%	79µM*	2%	8
CC1(C)CCC[C@@](C)([C@H]2CC[C@]3(C)[C@@H]2[C@H](O)C[C@@H]2[C@@]4(C)CC[C@H](O)C(C)(C)[C@@H]4CC[C@]23C)O1	/	/	3%	/	/	/
SMILES	JMJD2A Tudor	CtBP-E1A blk	TDP1 inh	BAZ2B inh	HP1b chromo inh	Six1-Eya2 blk
O=C(Nc1nnc(C2CC2)o1)c1ccc(S(=O)(=O)N2CCCCC2)cc1	?	-17	4%	56µM*	46%	-18
COc1cc(OC)c2c(c1C(CCN1CCCC(C)C1)c1ccc(N(C)C)cc1)OC(=O)CC2c1ccc(N(C)C)cc1 (stereo not drawn)	8.9µM*	/	27%	/	?	/
COc1ccc(OC)c(CN2CCN(C(=O)CN3C(=O)NC4(CCCC4)C3=O)CC2)c1	-3%	-18	-3%	-6%	22%	-1
CCc1ccc(C(=O)NC2=NC(c3ccccc3F)CC(=O)N2)cc1 (stereo not drawn)	-5%	/	-1%	-20%	45%	/
COc1ccc(S(=O)(=O)NC2CCN(C#N)CC2)cc1	-3%	/	1%	/	/	/
CC(=O)C1=C(C)NC(SCC(=O)c2ccc(Cl)cc2Cl)=C(C#N)C1c1ccco1 (stereo not drawn)	?	-4	1%	-6%	23%	-4
CCc1cccc(NC(=O)CCS(=O)(=O)c2cc3c4c(c2)CCN4C(=O)CC3)c1	-17%	/	3%	-2%	-5%	/
Cc1ccc(OCc2cc(=O)n3cc(C)sc3n2)c(C)c1	6%	/	-1%	-3%	49%	/
Cc1cnn(C(=O)c2cc(-c3ccccn3)nc3ccc(Cl)cc23)c1	-15%	-10	3%	56µM*	13%	-2
CCN1/C(=C2\C(=O)N(C)C(=S)N2C)C=Cc2cc(C)ccc21	50µM*	-7	3%	45µM*	-66%	-17
CC(C)(C)NC(=O)CCN(/N=C/c1ccncc1)C1=NS(=O)(=O)c2ccccc21	-11%	-82*	/	19%	24%	-68*
Cc1ccn2c(=S)[nH]nc2c1	/	3	/	/	/	1
CCOc1ccc(C2CC(=O)n3nc(-c4ccc(C)cc4)nc3S2)cc1 (stereo not drawn)	-2%	/	/	2%	24%	/
CCOc1ccc(C2=CC(c3cccc(Br)c3)n3c(nc4ccccc43)N2)cc1Cl (stereo not drawn)	-13%	/	9%	11%	9%	/
Cc1cc(NC(=O)COc2ccccc2)cc(-c2nc3ccccc3o2)c1O	3%	/	2%	-9%	21%	/
CCc1ccc(C(=O)c2cn(CC(=O)Nc3ccc(OC)cc3)c3cc4c(cc3c2=O)OCO4)cc1	-15%	/	-1%	-6%	19%	/
COc1ccc(-c2csc3ncnc(N4CCN(c5ccccc5Cl)CC4)c23)cc1	-10%	-2	2%	-22%	22%	-17
Cc1ccc2c(c1)c1c(n2CC(O)CNC(CO)(CO)CO)CCCC1 (stereo not drawn)	?	-7	7%	?	-2%	-14
CC[n+]1c(/C=C(\C)Nc2ccccc2)sc2ccccc21	-24%	1	3%	50µM*	24%	-23
